Calls of active or inactive are those of the source. Unless noted, no stated cut-off is given here; in the data, active means inhibition above about 80%; inactive means the rest.
Tests used:
[1] = sensitizers of A549 cells to miR-34 induction, primary screen, imaging, A549 dox-inducible miR-34, nuclei and caspase counts (AID 1347080;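 active means compounds whose cell count with miR-34 switched on is under 0.7 times the count with it off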); conditions: A549 miR-34 inducible, Hoechst nuclei count, 48 h
[2] = survival rescue of mitochondrial mutant cells in low glucose, primary screen, MELAS cybrids, Rieske KO mouse fibroblasts, CellTiter-Glo (AID 1508586;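 active means mean z-score across replicates of 1.96 or higher in either the MELAS or the Rieske mutant cell line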;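 further: z relative to plate mean and SD of compound and empty wells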)
[3] = LFS_MB_P medulloblastoma growth inhibition, cell-based, chromothripsis tumors, cisplatin or BGB combos (AID 1671449); conditions: LFS_MB_P medulloblastoma cells;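 further: cells exposed for 96 hours; 0% = vehicle DMSO and 100% = killing by high DMSO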
[4] = HDN33 neuroblastoma growth inhibition, cell-based, chromothripsis tumors, cisplatin or BGB combos (AID 1671450); conditions: HDN33 neuroblastoma cells, stronger effect = higher value;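 further: cells exposed to compound for four days; 0% = vehicle DMSO and 100% = cell killing by high DMSO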
[5] = ICB984 medulloblastoma cell growth inhibition, synergistic combos for chromothripsis tumors, cisplatin or BGB combos (AID 1671451; call rule not given here;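 further: cells exposed for 96 hours before readout; 0% = vehicle DMSO and 100% = killing by high DMSO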); conditions: ICB984 medulloblastoma cells, drug combinations, stronger effect = higher value
[6] = LFS_MB_1R medulloblastoma cell growth inhibition, synergistic combos for chromothripsis tumors, cisplatin or BGB combos (AID 1671452); conditions: LFS_MB_1R medulloblastoma cells, stronger effect = higher value;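 further: cells exposed for 96 hours before readout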
[7] = HTB85 osteosarcoma cell growth inhibition, synergistic combos for chromothripsis tumors, BGB or cisplatin IC20 combos (AID 1671453); conditions: HTB85 osteosarcoma cells, drug combinations, stronger effect = higher value;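 further: cells exposed for 96 hours before readout; 0% = vehicle DMSO and 100% = high DMSO killing control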
[8] = CRL2098 osteosarcoma cell growth inhibition, synergistic combos for chromothripsis tumors, BGB or cisplatin IC20 combos (AID 1671454); conditions: CRL2098 osteosarcoma cells, drug combinations, stronger effect = higher value;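 further: cells exposed for 96 h before readout; 0% = vehicle DMSO and 100% = killing by high DMSO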
[9] = HD-MB03 medulloblastoma cell growth inhibition, synergistic combos for chromothripsis tumors, BGB or cisplatin IC20 combos (AID 1671455; in the data active means inhibition above about 83%;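 further: 0% = vehicle DMSO and 100% = high DMSO as cytotoxic control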); conditions: HD-MB03 medulloblastoma cells, stronger effect = higher value
[10] = UWB1.289 ovarian carcinoma cell growth inhibition, synergistic combos for chromothripsis tumors, BGB or cisplatin combos (AID 1671456); conditions: UWB1.289 ovarian carcinoma cells, stronger effect = higher value;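 further: cells exposed to compound for four days; 0% = vehicle DMSO and 100% = killing by high DMSO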
[11] = LFS_MB_2R medulloblastoma cell growth inhibition, synergistic combos for chromothripsis tumors, cisplatin combos (AID 1671457); conditions: LFS_MB_2R medulloblastoma cells, stronger effect = higher value;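 further: cells exposed to compound for four days before readout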
[12] = MDA-MB-436 breast carcinoma cell growth inhibition, synergistic combos for chromothripsis tumors, BGB or cisplatin combos (AID 1671458; call rule not given here;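 further: cells exposed for 96 hours; 0% = vehicle DMSO and 100% = killing by high DMSO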); conditions: MDA-MB-436 breast carcinoma growth inhibition, drug combinations, stronger effect = higher value
[13] = UWB1.289_BRCA1 ovarian cancer growth, cell-based, BGB or cisplatin combinations (AID 1671459); conditions: UWB1.289 BRCA1 ovarian carcinoma, drug combinations, stronger effect = higher value
[14] = human astrocyte viability loss, single and combined drugs, cytotoxicity control for chromothriptic childhood tumor combination screen, cell-based, BGB or cisplatin IC20 combos (AID 1671460); conditions: Human astrocytes, drug combinations, stronger effect = higher value;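 further: cells exposed to compounds for 96 hours before viability readout; 0% = vehicle and 100% = killing control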
[15] = growth inhibition of BT084 medulloblastoma cells, cell-based, ICGC_MB145, cisplatin and BGB IC40 combos (AID 1671461); conditions: drug combinations, stronger effect = higher value;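 further: cells exposed to drugs for 96 hours; 0% = vehicle DMSO and 100% = high DMSO full killing control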
[16] = growth inhibition of RCMB18 medulloblastoma cells, cell-based, cisplatin and BGB IC40 combos (AID 1671462); conditions: stronger effect = higher value;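 further: cells exposed to compound for four days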
[17] = growth inhibition of CRL1545 osteosarcoma cells, cell-based, cisplatin and BGB IC20 combos (AID 1671464); conditions: stronger effect = higher value;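 further: cells exposed to compound for 96 hours before readout; 0% = vehicle DMSO and 100% = high DMSO killing control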
[18] = measured here: combination with BGB IC40, at 0.05 µM
[19] = measured here: with BGB IC20 combination, at 0.5 µM
[20] = measured here: with cisplatin IC20 combination, at 0.5 µM
[21] = measured here: combination with cisplatin, at 0.5 µM
[22] = measured here: combination with cisplatin, at 5 µM

CC(C)(C#N)c1ccc(N2C(=O)OCc3cnc4ccc(-c5cnc6ccccc6c5)cc4c32)cc1
fold change ([1]; stronger effect = lower value, cell number ratio, induced over uninduced): 0.956 (inactive)
fold change ([1]; measured here: relative caspase fold change +Dox/-Dox): 0.673
cell count ([1]; measured here: total cells with miR-34 induction, stronger effect = lower value): 2510
cell count ([1]; measured here: total cells without miR-34 induction): 2620
z-score ([2]; MELAS cybrid survival, CellTiter-Glo 48 h, stronger effect = higher value): 3.99 (active)
z-score ([2]; Rieske KO mouse fibroblast survival, CellTiter-Glo 72 h): 2.98
inhibition ([3]; at 0.5 µM, stronger effect = higher value): -21.4% (inactive)
inhibition ([3]; measured here: combination with BGB IC20, at 0.005 µM): -11.2%
inhibition ([3]; measured here: combination with BGB IC40, at 0.005 µM): -17%
inhibition [3, 18]: -37.9%
inhibition ([3]; measured here: combination with cisplatin, at 0.5 µM, stronger effect = higher value): -37.5%
inhibition ([3]; measured here: combination with cisplatin, at 5 µM, stronger effect = higher value): -27.3%
inhibition ([4]; BGB combo, at 5 µM): 20.7%
inhibition ([4]; at 0.5 µM): 3.13% (inactive)
inhibition ([4]; cisplatin combo, at 5 µM): 12.1%
inhibition [4, 19]: 34.2%
inhibition [4, 20]: -10.9%
inhibition ([4]; single agent, at 5 µM): 52.2%
inhibition ([5]; BGB IC20 combo, at 0.005 µM): -18.4%
inhibition ([5]; BGB IC40 combo, at 0.005 µM): -8.9%
inhibition ([5]; BGB IC40 combo, at 0.05 µM): 30.5%
inhibition ([5]; at 0.5 µM): -29.7% (inactive)
inhibition ([5]; cisplatin combo, at 0.05 µM): 28.5%
inhibition ([5]; cisplatin combo, at 0.5 µM): -15.5%
inhibition ([5]; cisplatin combo, at 5 µM): -36.2%
inhibition ([5]; measured here: 5 uM single agent, at 5 µM): -21.9%
inhibition ([6]; at 0.5 µM): -13.4% (inactive)
inhibition [6, 18]: -7.9%
inhibition [6, 21]: -39.8%
inhibition [6, 22]: 24%
inhibition ([7]; at 0.5 µM): 3.37% (inactive)
inhibition ([7]; measured here: with BGB IC20, at 0.5 µM): 2.55%
inhibition ([7]; measured here: with BGB IC20, at 5 µM): 14.5%
inhibition ([7]; measured here: with cisplatin IC20, at 0.5 µM): -23.6%
inhibition ([7]; measured here: with cisplatin IC20, at 5 µM): 28.2%
inhibition ([7]; single agent, at 5 µM): -10.2%
inhibition ([8]; at 0.5 µM): -42.5% (inactive)
inhibition ([8]; measured here: combination with BGB at IC20, at 0.5 µM): -42.2%
inhibition ([8]; measured here: combination with cisplatin at IC20, at 0.5 µM): -56.5%
inhibition ([9]; at 0.5 µM): -11.6% (inactive)
inhibition ([9]; measured here: combo with BGB at IC20, at 0.5 µM): -14.5%
inhibition ([9]; measured here: combo with cisplatin at IC20, at 0.5 µM): -8.16%
inhibition ([10]; at 0.5 µM): 5.6% (inactive)
inhibition ([10]; measured here: inhibition with BGB combination, at 0.05 µM): -17%
inhibition ([10]; measured here: inhibition with cisplatin combination, at 0.05 µM): -6.61%
inhibition ([11]; at 0.5 µM): -11.6% (inactive)
inhibition [11, 21]: -16.8%
inhibition [11, 22]: -39.1%
inhibition ([12]; at 0.5 µM): -25% (inactive)
inhibition ([12]; measured here: BGB combination, at 0.5 µM): -28.5%
inhibition ([12]; measured here: BGB combination, at 5 µM): -0.266%
inhibition ([12]; measured here: cisplatin combination, at 0.5 µM): -29.7%
inhibition ([12]; measured here: cisplatin combination, at 5 µM): -3.36%
inhibition ([13]; BGB combination, concentration series, at 5 µM): 53.9%
inhibition ([13]; at 0.5 µM): 6.07% (inactive)
inhibition ([13]; cisplatin combination, concentration series, at 5 µM): 99.8%
inhibition ([14]; at 0.5 µM): -4.16% (inactive)
inhibition ([14]; measured here: combo with BGB IC20, at 0.5 µM): -12.4%
inhibition ([14]; measured here: combo with cisplatin IC20, at 0.5 µM): -5.44%
inhibition ([15]; at 0.5 µM): -28.9% (inactive)
inhibition ([15]; cisplatin combination, at 0.5 µM): -2.27%
inhibition ([15]; cisplatin combination, at 5 µM): 60.4%
inhibition ([15]; measured here: BGB IC40 combination 0.05 uM, at 0.05 µM): -35.6%
inhibition ([15]; single agent, at 5 µM): 4.04%
inhibition ([16]; at 0.5 µM): -2.14% (inactive)
inhibition ([16]; cisplatin combo, at 5 µM): 20.5%
inhibition ([16]; measured here: BGB IC40 combination, at 0.05 µM): -35.7%
inhibition [16, 21]: 7.95%
inhibition ([16]; single agent, at 5 µM): 19.4%
inhibition ([17]; at 0.5 µM): 0.16% (inactive)
inhibition [17, 19]: -15%
inhibition [17, 20]: 5.66%
inhibition ([17]; single agent, at 0.05 µM): -4.01%
inhibition ([17]; single agent, at 5 µM): 26.5%
